# In the library only some 21% were active in any assay of this set; here they are far more common.
# Shiga inhibitor: Shiga toxin inhibition; Vero cells, Shiga toxin protein synthesis inhibition reporter; inhibition, % at 38.7 µM; actives 9.2% (n = 290,000); in the data active = inhibition mostly above about 28%, no sharp cut-off; inactive = mostly below about 43%; note: 0% is about no effect
# Pf growth 96h: P. falciparum growth inhibition at 96 hours; Potency, µM (highest dose often 28.7 µM), for the others: at the top dose activity change, negative = inhibition, hits mostly inhibitors; actives 6.9% (n = 320,000); P. falciparum luciferase reporter growth, 96 h; note: potency is the fitted concentration of half-maximal effect; % is set by controls: 0 for no effect and ±100 for the full control effect
#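 Infected RBCs, 2% Hct / 0.05% parasitemia final; luciferase-reporter P. falciparum; cpd 96 h, 37 C, 5% CO2; luciferase detection reagent; luminescence.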
# Pf growth 48h: inhibits P. falciparum growth in the first generation, 48 h; P. falciparum luciferase growth in erythrocytes, 48 h; Potency, µM (doses to about 28.7 µM), inactives show top-dose activity change, negative = inhibition, hits mostly inhibitors; actives 5.9% (n = 310,000); AID 504832; note: potency is the fitted concentration of half-maximal effect; % is set by controls: 0 for no effect and ±100 for the full control effect
#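 Compounds are pin-transferred into medium, infected erythrocytes (2% hematocrit, 0.1% parasitemia final) are added, and plates sit one parasite generation at 37 C in 5% CO2. Detection reagent is then added and luminescence measured.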
# CHX counter: counter-screen for Shiga toxin inhibitors: cycloheximide protein synthesis inhibition | cell reporter, cycloheximide protein synthesis inhibition counterscreen | actives 12% (n = 300,000) | max response, %; in the data active = max response mostly above about 13%, no sharp cut-off; inactive = mostly below about 14%; note: read at 38.3 µM for the half of the compounds with a filed dose; 0% is about no effect
# The depositor's hits bear a star; ? = inconclusive; . = no result shown; + = active, no number; [ ] = another dose, or the depositor's remark. Unless noted, calls come from the whole dose curve; as a rule, active = well fitted inhibition curve with a large enough effect; inconclusive = small, poorly fitted or top-dose-only effect, or another doubt; inactive = no such curve, though single readings can be large or run the other way.
SMILES,Shiga inhibitor,Pf growth 96h,Pf growth 48h,CHX counter
CC(=O)Nc1ccc(NC(=O)CCC(=O)Oc2ccc(C)cc2)cc1,-3.9,39.1%,-0.5%,4.0
CSc1ncccc1C(=O)N1CCCC(N2CCN(c3ccccc3F)CC2)C1 (stereo not given),1.1,?,66.5%,-2.6
Cc1nc(N2CCN(c3ccccn3)CC2)c2c(C)c(C(=O)Nc3ccc(Cl)cc3)sc2n1,13.4,6.7%,?,-1.8
C=C(C)CNC(=S)NNC(=O)c1ccncc1,3.0,15.1%,5.7%,-1.8
NC(=O)c1ccc(NC(=O)CN2CCN(c3ccc(Cl)cc3)CC2)cc1,-17.9,11.7µM*,6.9%,-4.5
COc1ccccc1C(O)(C(=O)NNc1cccc(C)c1)c1ccccc1OC,-9.9,2.62µM*,20.9%,-0.7
O=C(NNc1c2ccccc2nc2ccccc12)c1ccc(O)cc1O,16.7,?,?,13.9
Cc1ccc(N/C(CSC(N)=O)=N/S(=O)(=O)c2ccccc2)cc1,8.4,3.29µM*,26.1%,7.5
CNC(=O)COC(=O)/C=C/c1cn(-c2ccccc2)nc1-c1ccc(C)o1,9.4,7.38µM*,11.7µM*,2.5
CC(=O)OC1c2c(ccc3ccc(=O)oc23)OC(C)(C)C1OC(=O)CC(C)C (stereo not given),-20.2,?,0.4%,-5.4
CC1=NC(=O)C(N=Nc2cccc(O)c2)N1c1ccccc1 (stereo not given),55.3*,99.3%,.,27.1*
Cc1ccc(OCC(=O)Nc2cccc(-c3nnc(-c4ccccc4)o3)c2)c(C)c1,9.6,?,-27.7%,1.1
NC(=O)COc1ccc(NC(=O)CC23CC4CC(CC(C4)C2)C3)cc1,.,-21.9%,0.0%,-3.4
CCN(CC(=O)Nc1ccc(C(=O)OC)cc1)C1CCCCC1,9.3,-9.3%,-11.3%,2.4
CCn1c(Cc2cccn2C)nnc1SCC(=O)c1ccc(C)cc1,129.1*,14.7µM*,13.1µM*,34.9*
COCCn1c(SCc2nc3ccccc3s2)nc2ccccc21,146.7*,-5.2%,51.8%,36.7*
O=C1C(Cl)=C(N2CCCCC2)C(=O)N1c1ccccc1,13.0,?,?,-1.2
Cn1c(C(=O)NCc2ccccn2)cc2c(=O)n(C)c3ccccc3c21,-3.9,41.5%,.,-7.2
C=CCn1c(=NC(=O)c2ccc(S(=O)(=O)N3CCCc4ccccc43)cc2)sc2cc(S(N)(=O)=O)ccc21,-4.2,4.65µM*,5.22µM*,-4.8
COc1ccc(NC(=S)Nc2cc(-c3ccccc3)[nH]n2)cc1Cl,8.5,?,?,20.0*
CN(C(=O)COC(=O)c1cc([N+](=O)[O-])ccc1Cl)c1ccccc1,-4.4,19.0%,7.1%,-3.0
Clc1ccc2nc(-c3ccc(Br)s3)cn2c1,41.5*,-18.9%,?,22.3*
O=C(O)c1cccc(Nc2c3ccccc3nc3ccccc23)c1,87.4*,11.5%,?,107.1*
COc1ccc(Nc2cc(Cl)nc(N)n2)cc1OC,11.3,0.1%,-13.3%,12.9
COc1ccc(-c2ccc(OC)c(C3C4C=CCC(C)C4C(=O)N3Cc3ccccc3)c2)cc1 (stereo not given),-8.9,.,.,10.0
SMILES,Shiga inhibitor,Pf growth 96h,Pf growth 48h,CHX counter
O=C(O)CCNc1ccc(Cl)cc1,-6.1,?,-3.7%,-1.6
CC1C(=NO)C(C)C(c2ccc(N(C)C)cc2)NC1c1ccc(N(C)C)cc1 (stereo not given),-5.8,1.85µM*,?,-1.2
COc1ccc(CC(=O)Nc2ccc3nc(C)sc3c2)cc1OC,-0.8,8.0%,-3.6%,1.7
COC(=O)C1=C(c2ccc(OC(F)(F)F)cc2)C[C@@H]2CC[C@H]1N2C(=O)NCCO,.,5.3%,25.4%,.
C=CCn1c(=O)c2ccccc2n2c(SCC(C)=O)nnc12,-15.6,26.8%,28.6%,-1.3
COc1cc(NC(=O)C2CCCN2C(=O)OCc2ccccc2)cc(OC)c1 (stereo not given),-11.1,0.2%,7.38µM*,-2.7
CN(CC(=O)Nc1ccccc1Cl)CC(=O)Nc1ccccc1[N+](=O)[O-],-6.0,4.9%,-16.9%,-1.5
Cc1ccc(S(=O)(=O)CCC(=O)Nc2ccc(Br)cc2)cc1,-19.5,-6.5%,-3.8%,-4.6
Cc1cc(C)n(CC(C)NCc2cn[nH]c2-c2ccc(C)c(C)c2)n1 (stereo not given),0.2,?,8.0%,-2.7
CCOc1ccc(-c2ccc(SCc3ccccn3)nn2)cc1,59.4*,-31.3%,34.4%,40.5*
O=C(Nn1cnnc1)c1cc(Br)ccc1Cl,6.6,16.3%,-11.2%,-2.2
O=C(Nc1ccc(N2CCN(C(=O)c3ccccc3)CC2)c(Cl)c1)c1ccco1,-9.3,-21.7%,8.28µM*,-2.8
COC(=O)c1cc(F)c(S(=O)(=O)N2CCN(S(=O)(=O)c3ccc4c(c3)OCCO4)CC2)cc1F,-5.3,.,.,-9.0
COc1cccc(N2CCN(S(=O)(=O)c3cc4c(cc3Cl)NC(=O)CO4)CC2)c1,-2.1,?,22.7%,-4.4
COc1ccc2[nH]c(C(=O)N/N=C/c3ccc(O)cc3O)cc2c1,17.2,?,6.57µM*,7.9
COc1cc(C(=S)N2CCOCC2)cc(OC)c1OC(=O)c1cccc(C)c1,-11.4,58.8%,?,-1.6
CCCCn1c(NCc2ccc3c(c2)OCO3)nc2ccccc21,29.0,?,?,11.6*
O=C(c1cc(-c2ccc(Cl)cc2Cl)on1)N1CCCC1,89.3*,?,50.9%,23.4*
COc1cccc(NC(=O)Cn2c(=O)n(C)c(=O)c3sc4c(c32)COC(C)(C)C4)c1,-3.0,2.62µM*,4.15µM*,7.6
Cn1c(SCC(=O)c2cc(Cl)c(Cl)s2)nnc1-c1ccco1,4.1,-5.3%,-44.8%,1.6
N/C(=N\OC(=O)Cc1ccccc1)c1ccccc1Cl,93.7*,0.0%,42.3%[5.75 µM],58.7*
COC(=O)C1=C(c2cccc(OCc3ccccc3)c2)C[C@@H]2CC[C@H]1N2C(=O)NC1CCN(Cc2ccccc2)CC1,.,?,13.1µM*,.
CCOC(=O)c1c(NC(=O)CN2C(=O)C(=O)N(CC(C)C)C2=O)sc(C)c1CC,.,22.3%,?,.
O=C(CSc1nncc(=O)[nH]1)NC1CCCCC1,4.9,3.7µM*,11.0%,-2.9
O=S(=O)(c1ccccc1)[C@@]1(c2ccccc2)C[C@@H]2ON=C(c3cccc(-c4ccccc4)c3)[C@@H]2C1,.,?,7.38µM*,.
SMILES,Shiga inhibitor,Pf growth 96h,Pf growth 48h,CHX counter
CCCN(CC(=O)Nc1ccccc1Br)CC(=O)Nc1ccc(F)c(F)c1F,3.9,-20.2%,?,6.6
CC(C)C[C@H](NC(=O)CNC(=O)[C@H](C)NC(=O)[C@H](CC(C)C)NC(=O)[C@H](CCCNC(=N)N)NC(=O)[C@H](Cc1cnc[nH]1)NC(=O)[C@@H](NC(=O)[C@@H](N)C(C)C)[C@@H](C)O)C(=O)N[C@@H](CC(C)C)C(=O)N[C@@H](CO)C(=O)N[C@@H](CCCNC(=N)N)C(=O)N[C@@H](CO)C(=O)NCC(=O)NCC(=O)N[C@H](C(=O)N[C@H](C(=O)N[C@@H](CCCCN)C(=O)N[C@@H](CC(N)=O)C(=O)N[C@@H](CC(N)=O)C(=O)N[C@@H](Cc1ccccc1)C(=O)N[C@H](C(=O)N1CCC[C@H]1C(=O)N[C@H](C(=O)N[C@@H](CC(N)=O)C(=O)N[C@H](C(=O)NCC(=O)N[C@@H](CO)C(=O)N[C@@H](CCCCN)C(=O)N[C@@H](C)C(=O)N[C@@H](Cc1ccccc1)C(N)=O)C(C)C)[C@@H](C)O)C(C)C)C(C)C)C(C)C,-2.6,.,.,-7.2
Cc1cccc(N(Cc2ccccc2)C(=O)C2CCN(C(=O)c3ccccc3C)CC2)c1,.,10.4µM*,11.7µM*,.
CC(=O)N1CCN(c2ccc(NC(=O)c3ccco3)cc2Cl)CC1,42.5*,?,37.7%,16.8*
COc1ccc(C(=O)/C=C\N2CCOCC2)cc1,-15.3,?,0.5%,15.9
O=c1c2c3c(sc2nc2sc(CN4CCOCC4)cn12)CCCC3,+,.,42.2%,17.9*
CCCCCCn1c(-c2ccco2)nc2oc3cc(OC)ccc3c(=O)c2c1=O,5.5,?,5.22µM*,1.2
CC1CCC(NCCNC(=O)c2ccco2)CC1 (stereo not given),-5.3,?,17.7%,-3.6
COC(=O)C1=C(C)N(Cc2ccccc2)C(=NCc2cccc(Cl)c2)N[C@H]1c1cccc(F)c1,-16.9,?,8.28µM*,-10.4
Cc1sc2ncnc(N3CCN(S(=O)(=O)c4ccccc4)CC3)c2c1C,.,?,13.1µM*,.
CCCOC(=O)Nc1ccc(N2CCCCC2)cc1,56.2*,41.3%,131.6%,34.2*
COc1cc(OC)cc(C(=O)N2CCC(C(=O)NCCc3ccccc3)CC2)c1,.,125.6%,1.6%,24.3*

# Screens (PubChem BioAssay)
